# Test results taken from ChEMBL document CHEMBL3988442, “University of Dundee, Small-Polar-MMV Screening Library” (2021).
# Hit rate of the full screen: of about 53,000 compounds, about 900 (1.7%) showed an effect of 50% or more. For the sample, strong results were picked, then their nearest neighbours and some compounds at random.
# Test system: Mycobacterium tuberculosis
# Assay: Cornell - Phenotypic assay to identify agents that inhibit growth of Mycobacterium tuberculosis
# Format: functional
# Parameters: scale not given: direction of the effect not stated beside the values
# Details: 10 mM as filed; unlikely as a test dose
row,SMILES,Percent Effect [%]
1,NC(=O)Nc1cccc(Oc2ccccn2)c1,3.298
2,Cc1ncsc1-c1nnc(C2CCCN2C(=O)Cn2cccn2)o1 (stereo not drawn),-1.275
3,CNC(=O)C1CCCN1C(=O)NCCCc1cccc(F)c1 (stereo not drawn),3.774
4,COCCC(=O)Nc1nccn1Cc1ccc(Br)cc1,27.83
5,Cc1cccc(NC(=O)N2CCC3(CCC(C(=O)N(C)C)O3)CC2)c1 (stereo not drawn),-3.897
6,CC(C)c1n[nH]c(C(=O)Nc2ccnn2C(C)C)c1Br,-19.54
7,O=C(Cn1ccc2ccccc21)N1CCC(Oc2cnccn2)CC1,24.96
8,CCCN(C(=O)c1cnccn1)c1nc2c(s1)CCc1c-2cnn1C,25.49
9,CN1C(=O)C(C)(C)COc2ccc(NS(=O)(=O)Cc3ccccc3)cc21,-4.912
10,CCOc1cccc(CNc2cccc(C(=O)OC)c2)c1O,2.238
11,CN(C)C(=O)C1CN(Cc2ccc(C#N)cc2F)c2ccccc2O1 (stereo not drawn),104.6
12,CC(C)NC(=O)C1(Cc2ccccc2-c2ccccc2)CCCNC1 (stereo not drawn),-4.67
13,Cc1ccc(C(=O)NS(=O)(=O)c2ccc3c(c2)OCCCO3)o1,-1.542
14,Cc1ccc(CSc2ncc(Br)c(C(=O)O)n2)cc1,1.969
15,COc1cc2ncn(Cc3ncc[nH]3)c(=O)c2cc1OC,6.69
16,O=C(COc1ccc(-c2ccccc2)nc1)NCC1CC1,18.89
17,Cc1nccc(C2(C)CCCNC2)n1.Cl.Cl (stereo not drawn),-29.52
18,Cc1ccc(C)c(S(=O)(=O)NCCNc2ccc(-n3cccc3)nn2)c1,29.41
19,CCn1cc(-c2cc(C(F)(F)F)nc(NC3CCCC3)n2)c(C)n1,101.8
20,CN(CCC(F)(F)F)Cc1nc2ccccc2c(=O)[nH]1,7.133
21,CS(=O)(=O)N1CCCC(C(=O)Nc2cnn(Cc3ccc(Cl)cc3)c2)C1 (stereo not drawn),6.456
22,Cc1cc(-c2cnc(NC3CCCC3)nc2-c2ccco2)on1,78.21

row,SMILES,Percent Effect [%]
1,O=C(Nc1nc(-c2ccccc2)ns1)N1CCC(F)CC1,13.41
2,CN(CC(=O)NCc1ccccn1)C1CCCN(c2cccnn2)C1 (stereo not drawn),-22.52
3,CCN(C(=O)CCc1ccc2[nH]ccc2c1)C1CC(=O)NC1=O (stereo not drawn),14.54
4,COC(=O)C(NC(=O)c1ccco1)c1cc(F)ccc1F (stereo not drawn),104.5
5,O=C(O)c1cnc(N2CCCC2)nc1COc1ccc(F)cc1,38.38
6,COCCC1(CNC(=O)Nc2ccc(-n3ccnn3)cc2)CCC1,75.09
7,Cc1nn2cc(CNc3nccc(CCC(F)(F)F)n3)nc2s1,14.28
8,c1cc2n(n1)CC(CNCc1ccc(OC3CCCC3)nc1)CN2 (stereo not drawn),-62.66
9,COc1cc(NCc2ccc(Cl)cc2)c(-c2nn[nH]n2)cc1OC,107.2
10,CC(=O)NCCC1CCCCN1S(=O)(=O)c1cccc(Cl)c1 (stereo not drawn),-47.8
11,N#Cc1cccnc1NCc1ccc(S(=O)(=O)NCC2CCCO2)cc1 (stereo not drawn),-11.22
12,O=c1[nH]c2c(-c3ccccn3)nsc2c(=O)n1CC1CCCO1 (stereo not drawn),-0.9245
13,CCOC(=O)C(C)NC(=O)CCSc1ccc(F)cc1 (stereo not drawn),72.72
14,CC(C)c1cc(N2CCC(CCC(=O)NC3CC3)CC2)n2nccc2n1,19.75
15,COCCN(C)C[C@@H]1CN(C(=O)c2ccc(OC)c(F)c2)C[C@@H]1CO,3.272
16,CSCC[C@H](NC(C)=O)c1nc(Cc2ccccc2)n[nH]1,-11.93
17,O=C(CN(CC(O)c1ccc(F)cc1)C1CC1)NC1CCOCC1 (stereo not drawn),2.353
18,CC(C)NC(=O)Cn1ccc2c(Cl)cccc21,18.88
19,COc1cccc(C2SCC(=O)Nc3ccsc32)c1OC (stereo not drawn),25.58
20,CC[C@H]1N(C)CCC[C@]12CCC(=O)N2Cc1ccncc1.O=C(O)C(F)(F)F.O=C(O)C(F)(F)F,4.525
21,Cc1cc(-n2cnnn2)n2ncnc2n1,-30.4
22,N[C@H]1CC[C@@H](n2cc(C(=O)NC3CCc4ccccc4C3)nn2)CC1 (stereo partly drawn),43.67

row,SMILES,Percent Effect [%]
1,COCCNC(=O)[C@H]1C[C@@H]2CCN(c3ccncn3)C[C@H]2O1.O=C(O)C(F)(F)F,26.18
2,CC(=O)Nc1cccc2c1ccn2CC(=O)Nc1n[nH]c(CC(C)C)n1,-27.06
3,Cc1c(CN2CCCCC2)c(O)n(CCO)c(=O)c1C#N,38.65
4,CCc1noc(CN(CCC2CCCCC2)CC(N)=O)n1,4.193
5,Cc1cc(C)c2cc(CNCc3ccc(C)o3)c3nn(C)c(=O)n3c2c1,-2.639
6,O=C(NCC(O)c1ccsc1)Nc1cccs1 (stereo not drawn),98.83
7,c1cnc(N2CCC(c3csc(Nc4cnccn4)n3)CC2)nc1,78.58
8,C1CN(Cc2noc(C3CC3)n2)CCN(Cc2nnc(C3CC3)o2)C1,-22.59
9,CN1CCC(c2[nH]ncc2S(C)(=O)=O)CC1,6.792
10,CC(Nc1ccc(Br)cc1)c1nc(C2CC2)no1 (stereo not drawn),54.33
11,Cc1nnc(C(C)N2CCc3[nH]c4ccccc4c3C2)o1 (stereo not drawn),28.26
12,Cc1ccc(N(C)C2CCCN(C(=O)Nc3ccc(F)cc3F)C2)cc1 (stereo not drawn),17.1
13,CC(OCC1CC1)C(=O)N1CCCN(Cc2nccn2C(C)C)CC1 (stereo not drawn),14.16
14,Cn1cccc1C(O)CNC(=O)c1ccc(F)c(F)c1 (stereo not drawn),19.39
15,CCOC(=O)CN1CC(c2nc(-c3ccsc3)no2)C1.O=C(O)C(=O)O,51.67
16,COCCN1CCCC(c2ncc(C(=O)N3CCOCC3)c(C)n2)C1 (stereo not drawn),-5.414
17,O=C(c1cc(COc2ccc3c(c2)OCO3)[nH]n1)N1CCSCC1,102
18,Cc1ccccc1CC(=O)N[C@@H]1CCC[C@@H](N2CCNC(=O)C2)[C@@H]1O,3.763
19,Cn1nnnc1SC1CCc2ccccc2NC1=O (stereo not drawn),4.345
20,CCNc1ncc(C(=O)NCc2ccc3nsnc3c2)cn1,105.6
21,Cc1cc(C(=O)N2CCN(c3nc4ccccc4s3)CC2)no1,-60.39
22,O=C(NCC1(O)COCCN(Cc2cccc(O)c2)C1)c1ccccn1 (stereo not drawn),-47.38

row,SMILES,Percent Effect [%]
1,CC(C)c1nn(C)c(N(C)C)c1CNC1CCN(C2CC2)CC1.Cl,42.5
2,Cc1nn(C)cc1-c1cc(C(=O)NCC(C)(C)c2cccc(F)c2)n[nH]1,26.97
3,O=C(C1CCC1)N1CCCn2nc(CNc3ncccn3)cc2C1,5.205
4,CCS(=O)(=O)Nc1cnn(Cc2cccc(C)c2)c1,56.26
5,Cc1ccc(Oc2c(F)cccc2OC[C@@H](N)CC(C)C)cc1,106.4
6,COc1coc(C(=O)Nc2nc(-c3cccnc3)cs2)cc1=O,11.19
7,N#Cc1ncn(CCC(=O)Nc2ccc(F)c(F)c2)n1,34.8
8,CC(=O)N1CCCC1c1cccc(Oc2ccccc2F)n1 (stereo not drawn),16.34
9,Cc1nc(C)c(C(=O)N2CCc3ccc(F)cc3C2C)o1 (stereo not drawn),37.91
10,c1ccc(CCCN2CCCN(c3ncnc4[nH]ccc34)CC2)cc1,3.591
11,CC(C)NC(=O)Nc1nc2c(s1)CN(C(=O)NCc1cccs1)CC2,53.32
12,Cc1nc(CNC2CCN(Cc3ccccc3)C2)sc1C (stereo not drawn),5.497
13,Cc1ccc(NC(=O)CS(=O)(=O)NC2CCC(C)CC2)nc1 (stereo not drawn),59.09
14,COc1ccccc1CNC(=O)CN(C)C(C)c1ccncn1 (stereo not drawn),1.408
15,Cc1ccc2c(n1)N(Cc1cccnc1)CCN(C(=O)C1CC=CC1)C2,30.61
16,CC(C)NC(=O)NCC(Cc1ccc(F)cc1)C(N)=O (stereo not drawn),-16.75
17,CCN1CCCc2cc(CN3CCc4c(nc(C)[nH]c4=O)C3)ccc21,3.807
18,Cc1ccccc1C1CCCN1Cc1ccc(S(=O)(=O)N(C)C)o1 (stereo not drawn),23.54
19,CCC(=O)N1C[C@@H](C(=O)NC)[C@H](c2ccnc(N3CCCC3)n2)C1.Cl,24.83
20,CC(C)(C)Oc1ccncc1NCc1cscn1,55.35
21,COc1ncccc1CNCc1c(C)nn(C)c1N(C)C,-66.33
22,Cc1cnn(C2CN(Cc3nnc(Cc4ccccc4)o3)C2)c1,75.37

row,SMILES,Percent Effect [%]
1,CNC(=O)CC1CCN(C(=O)NCc2cn3c(C)cccc3n2)CC1,20.05
2,O=C(NC1CCN(Cc2cccc3c2OCCO3)CC1)c1cccs1,-12.52
3,CCS(=O)(=O)N1C[C@@H](C(=O)NC(C)C)[C@@]2(Cc3ccccc3C(=O)N2)C1,50.91
4,COC(=O)C(NC(=O)c1ccc(N(C)C)nc1)c1ccccc1 (stereo not drawn),107.9
5,Cn1cccc1C(O)CNC(=O)COc1ccccc1F (stereo not drawn),31.15
6,CCc1ncc2c(n1)CN(Cc1nc(-c3ccco3)oc1C)CC2,-14.23
7,CN(C)C(=O)C1(C)CN(Cc2cn(C)c3ccccc23)CCO1 (stereo not drawn),34.96
8,CC(c1nc(C(C)(C)C)no1)N1CCN(C(=O)CN2CCOCC2)CC1 (stereo not drawn),8.353
9,Cc1noc(C)c1CN1CCOCC12CCN(c1nccs1)CC2.O=C(O)C(F)(F)F,-2.189
10,COCCC1(CNC(=O)Nc2ccc(-n3nccn3)cc2)CCC1,32.79
11,CC(C#N)CN(C)C(=O)CCNC(=O)OC(C)(C)C (stereo not drawn),19.92
12,CC(C)[C@H](N)C(=O)N1CCSc2ccccc2C1.Cl,15.34
13,CNS(=O)(=O)c1cccc(S(=O)(=O)Nc2ncc(C)s2)c1,51.19
14,CC(C(N)=O)N1CCN(c2ncc(Cl)cn2)CC1 (stereo not drawn),-8.902
15,CCCOc1ccccc1CCCNc1ncnc2oc(C)nc12,30.24
16,c1cc(-c2n[nH]cc2-c2ccnc(N3CCCC3)n2)ccn1,22.12
17,Cc1noc(NC(=O)c2ccc(C#N)cc2)n1,13.91
18,O=C(NCc1ccncc1)N1CC(Cc2ccccc2F)C1,8.731
19,COc1cccc([C@@H]2N[C@H](c3nccs3)Cc3ccsc32)c1OC,50.54
20,N#Cc1cccc(NC2CC(=O)N(Cc3ccccc3Cl)C2)n1 (stereo not drawn),-13.97
